This is an account of results in PubChem BioAssay.

The source made the active and inactive calls.

Assay [1] relates to PRMT1 (protein arginine N-methyltransferase 1). The assay can be described thus: PRMT1 binders on small-molecule microarrays, primary screen, biochemical, small-molecule microarray, 635 nm fluorescence (AID 1088).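 Further: binding of Prmt1 protein to compounds spotted on small-molecule microarray slides.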 To be noted: small-molecule microarray binding, higher = more signal.
Assay [2] can be described thus: yeast growth modulation, basal conditions, primary screen, YJM789 clinical isolate, OD600, 24 h (AID 1089).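 Further: growth of clinical yeast isolate S. cerevisiae YJM 789 seeded 1000 cells per well; test concentration not given here.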 Particulars: S. cerevisiae YJM789 growth, higher = more signal, called active from +8 up or from −8 down.
Assay [3] can be described thus: fission yeast growth modulation, primary screen, strain 972, OD600, 24 h, no modulator (AID 1090).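 Further: basal condition with compound alone and no growth modifier present; test concentration not given here.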 Particulars: S. pombe 972 growth, higher = more signal, called active from +8 up or from −8 down.
The nature of assay [4]: S. cerevisiae growth modulation with rapamycin, primary screen, strain BY4716, OD600, 96 h (AID 1091). Further: test concentration not given here. To be noted: higher = more signal, called active from +8 up or from −8 down.
The target in assay [5] is Torsin-1A-interacting protein 2 (Homo sapiens) (UniProt Q8NFQ8). The assay can be described thus: LULL1 binders on small-molecule microarray, primary screen, cell lysate, human LULL1 lysate, 635/667 nm fluorescence (AID 1092).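 Further: probe is lysate of COS7 cells overexpressing human LULL1; score merges per-feature 667 nm fluorescence with signal-to-noise.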 Particulars: hLULL1 lysate binding, 635 nm fluorescence, higher = more signal.
Sequence of Torsin-1A-interacting protein 2 (Homo sapiens) (Q8NFQ8 whole entry, looked up): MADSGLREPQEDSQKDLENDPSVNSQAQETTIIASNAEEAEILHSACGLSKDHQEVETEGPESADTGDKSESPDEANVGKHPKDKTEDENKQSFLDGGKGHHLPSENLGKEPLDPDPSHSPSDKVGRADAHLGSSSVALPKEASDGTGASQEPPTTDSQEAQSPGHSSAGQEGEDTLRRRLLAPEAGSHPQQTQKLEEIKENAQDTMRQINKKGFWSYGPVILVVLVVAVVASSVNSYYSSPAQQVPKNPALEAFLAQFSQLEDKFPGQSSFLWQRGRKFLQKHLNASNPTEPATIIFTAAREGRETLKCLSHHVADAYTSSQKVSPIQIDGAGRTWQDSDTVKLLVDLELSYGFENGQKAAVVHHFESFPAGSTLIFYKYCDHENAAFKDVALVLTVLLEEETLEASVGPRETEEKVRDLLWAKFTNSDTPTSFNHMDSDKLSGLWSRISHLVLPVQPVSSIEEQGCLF
Assay [6] is described as follows: E. coli growth modulation, two-sided OD650, primary screen, E. coli filamentation project, strain DRC41, 24 h (AID 1093).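 Further: MC1000 strain lacking acrAB efflux and sulA so SOS filamentation is blocked; test concentration not given here.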 To be noted: OD650, 24 h, higher = more signal, called active from +8 up or from −8 down.
Assay [7] in a line: small-molecule microarray binders of probe aLefty2, primary screen, biochemical, biotinylated probe, 635/667 nm fluorescence (AID 1094).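 Further: score merges spot fluorescence near 667 nm with spot signal-to-noise ratio.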 To be noted: higher = more signal.
Assay [8] concerns Noggin (protein binding on small-molecule microarray). The experiment in a line: Noggin binders on small-molecule microarray, primary screen, biochemical, 635/667 nm fluorescence (AID 1095).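 Further: score merges 667 nm feature fluorescence with signal to noise over triplicate slides.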 To be noted: 635 nm fluorescence, higher = more signal.
In assay [9] the target is Neurogenic locus notch homolog protein 3 (Homo sapiens) (UniProt Q9UM47). The assay can be described thus: NOTCH3 binders on small-molecule microarray, primary screen, biochemical, 635/667 nm fluorescence (AID 1096). To be noted: NOTCH3 binding, 635 nm fluorescence, higher = more signal.
Sequence of Neurogenic locus notch homolog protein 3 (Homo sapiens) (Q9UM47 whole entry, looked up): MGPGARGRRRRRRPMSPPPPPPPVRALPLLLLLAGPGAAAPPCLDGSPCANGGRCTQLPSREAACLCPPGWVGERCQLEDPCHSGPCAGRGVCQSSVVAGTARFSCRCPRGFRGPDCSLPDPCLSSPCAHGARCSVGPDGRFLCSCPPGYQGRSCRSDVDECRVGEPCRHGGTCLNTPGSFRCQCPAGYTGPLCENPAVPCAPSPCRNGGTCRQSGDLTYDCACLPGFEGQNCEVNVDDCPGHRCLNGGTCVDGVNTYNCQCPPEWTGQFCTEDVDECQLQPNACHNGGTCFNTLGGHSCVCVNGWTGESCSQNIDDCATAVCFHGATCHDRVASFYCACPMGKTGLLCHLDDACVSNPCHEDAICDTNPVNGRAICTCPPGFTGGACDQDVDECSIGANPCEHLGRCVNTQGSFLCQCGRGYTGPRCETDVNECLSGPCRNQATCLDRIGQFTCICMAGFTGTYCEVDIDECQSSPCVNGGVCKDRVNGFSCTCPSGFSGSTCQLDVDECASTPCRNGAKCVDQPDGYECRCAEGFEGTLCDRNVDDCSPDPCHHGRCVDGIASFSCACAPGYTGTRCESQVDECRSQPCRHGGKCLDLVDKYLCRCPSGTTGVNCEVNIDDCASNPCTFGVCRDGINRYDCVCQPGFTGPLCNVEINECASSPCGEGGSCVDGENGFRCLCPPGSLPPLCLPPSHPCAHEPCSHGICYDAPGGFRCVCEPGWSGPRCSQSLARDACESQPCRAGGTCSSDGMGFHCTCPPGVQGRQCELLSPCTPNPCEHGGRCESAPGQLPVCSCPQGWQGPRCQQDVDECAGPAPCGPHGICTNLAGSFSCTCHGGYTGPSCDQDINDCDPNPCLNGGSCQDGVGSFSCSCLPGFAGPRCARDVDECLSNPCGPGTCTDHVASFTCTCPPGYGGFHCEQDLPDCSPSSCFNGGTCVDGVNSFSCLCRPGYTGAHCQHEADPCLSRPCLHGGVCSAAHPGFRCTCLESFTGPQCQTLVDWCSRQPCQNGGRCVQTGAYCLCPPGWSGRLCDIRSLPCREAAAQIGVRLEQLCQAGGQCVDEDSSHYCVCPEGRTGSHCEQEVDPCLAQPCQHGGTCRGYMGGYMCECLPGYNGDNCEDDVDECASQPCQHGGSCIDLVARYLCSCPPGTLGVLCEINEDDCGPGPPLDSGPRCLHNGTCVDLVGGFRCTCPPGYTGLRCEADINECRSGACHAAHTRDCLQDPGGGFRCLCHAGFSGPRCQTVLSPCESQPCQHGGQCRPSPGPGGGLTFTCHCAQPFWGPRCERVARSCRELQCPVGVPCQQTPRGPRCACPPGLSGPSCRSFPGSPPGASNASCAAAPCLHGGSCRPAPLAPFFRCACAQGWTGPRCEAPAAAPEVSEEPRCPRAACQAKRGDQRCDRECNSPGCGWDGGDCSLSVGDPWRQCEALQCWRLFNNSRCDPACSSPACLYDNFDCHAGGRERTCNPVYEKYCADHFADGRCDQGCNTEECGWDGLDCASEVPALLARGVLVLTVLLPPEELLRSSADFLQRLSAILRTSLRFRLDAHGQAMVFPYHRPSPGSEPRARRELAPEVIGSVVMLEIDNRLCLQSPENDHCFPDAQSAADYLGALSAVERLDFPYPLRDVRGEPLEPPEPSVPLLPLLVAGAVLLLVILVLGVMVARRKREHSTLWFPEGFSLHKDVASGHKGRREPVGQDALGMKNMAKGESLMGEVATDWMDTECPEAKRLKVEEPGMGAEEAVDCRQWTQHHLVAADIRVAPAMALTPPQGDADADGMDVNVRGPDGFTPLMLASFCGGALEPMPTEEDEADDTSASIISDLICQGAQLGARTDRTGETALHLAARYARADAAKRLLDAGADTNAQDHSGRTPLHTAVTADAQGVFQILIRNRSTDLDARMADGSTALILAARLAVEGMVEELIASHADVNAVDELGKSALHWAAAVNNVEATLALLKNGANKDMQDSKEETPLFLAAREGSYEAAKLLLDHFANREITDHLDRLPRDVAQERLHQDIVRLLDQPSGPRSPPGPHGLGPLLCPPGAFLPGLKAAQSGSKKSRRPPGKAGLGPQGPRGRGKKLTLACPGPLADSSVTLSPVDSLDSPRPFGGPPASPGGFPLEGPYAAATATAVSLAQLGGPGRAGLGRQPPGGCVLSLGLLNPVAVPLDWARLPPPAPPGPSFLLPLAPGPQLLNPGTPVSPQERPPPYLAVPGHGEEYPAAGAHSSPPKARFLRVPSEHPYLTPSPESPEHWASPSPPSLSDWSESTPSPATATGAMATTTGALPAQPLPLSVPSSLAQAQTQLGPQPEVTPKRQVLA
A short description of assay [10]: small-molecule microarray binders of probe aEGFR, primary screen, biochemical, biotinylated probe, 635/667 nm fluorescence (AID 1097).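 Further: probe is a biotinylated anti-EGFR antibody binding compounds printed on slides; score combines fluorescence near 667 nm and signal to noise of each spot.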 To be noted: higher = more signal.
The subject of assay [11] is Plasmodium falciparum Sir2 (PF13_0152, Sir2A). The assay can be described thus: pfSir2 binders on small-molecule microarrays, primary screen, biochemical, small-molecule microarray, 635 nm fluorescence (AID 1098).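 Further: score merges spot fluorescence intensity with its signal-to-noise ratio.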 Particulars: small-molecule microarray binding, fluorescence 635 nm; higher = more signal.
The nature of assay [12]: small-molecule microarray binders of probe aDKK1, primary screen, biochemical, biotinylated probe, 635/667 nm fluorescence (AID 1099).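 Further: score merges 667nm spot fluorescence with signal to noise across triplicate slides; reference of the scale not given here.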 Particulars: higher = more signal.
A short description of assay [13]: small-molecule microarray binders of probe aCHRDL2, primary screen, biochemical, biotinylated probe, 635/667 nm fluorescence (AID 1100). Particulars: higher = more signal.
A short description of assay [14]: splicing luciferase reporter signal modulators, primary screen, spliceosome inhibition project, cell-based, HEK293, splice +/- reporter (AID 1101).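 Further: HEK293 cells carrying a splicing-competent luciferase reporter gene; test concentration not given here.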 To be noted: luminescence, 24 h, higher = more signal, called active from +8 up or from −8 down. In general terms: Reporter assays use an easily measured gene product as a stand-in for the process of interest.
For assay [15], the target named is Fibroblast growth factor 10 (Homo sapiens) (UniProt O15520). The experiment in a line: FGF10 binders on small-molecule microarrays, primary screen, biochemical, small-molecule microarray, 635 nm fluorescence (AID 1102). To be noted: FGF10 binding, fluorescence 635 nm, higher = more signal.
Sequence of Fibroblast growth factor 10 (Homo sapiens) (O15520 whole entry, looked up): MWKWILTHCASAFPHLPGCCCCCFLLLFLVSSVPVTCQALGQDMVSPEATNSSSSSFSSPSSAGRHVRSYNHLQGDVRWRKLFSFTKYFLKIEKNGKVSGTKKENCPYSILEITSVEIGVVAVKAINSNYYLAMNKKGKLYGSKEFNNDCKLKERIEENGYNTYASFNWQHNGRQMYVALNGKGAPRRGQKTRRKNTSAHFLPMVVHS
For assay [16], the system named is glycogen synthase kinase-3 (GSK3A per assay name; protocol says GSK3B). The experiment in a line: GSK3 binders on small-molecule microarrays, primary screen, biochemical, small-molecule microarray, 635 nm fluorescence, GSK3A (AID 1103). Further: the record names both GSK3A and GSK3B. To be noted: small-molecule microarray binding, fluorescence 635 nm; higher = more signal.
In assay [17] the target is Epidermal growth factor receptor (Homo sapiens) (UniProt P00533). The assay can be described thus: EGFR binders on small-molecule microarrays, primary screen, biochemical, small-molecule microarray, 635 nm fluorescence (AID 1104).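 Further: score merges 667 nm emission intensity with spot signal to noise over triplicate slides.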 To be noted: EGFR binding, higher = more signal.
Sequence of Epidermal growth factor receptor (Homo sapiens) (P00533 whole entry, looked up): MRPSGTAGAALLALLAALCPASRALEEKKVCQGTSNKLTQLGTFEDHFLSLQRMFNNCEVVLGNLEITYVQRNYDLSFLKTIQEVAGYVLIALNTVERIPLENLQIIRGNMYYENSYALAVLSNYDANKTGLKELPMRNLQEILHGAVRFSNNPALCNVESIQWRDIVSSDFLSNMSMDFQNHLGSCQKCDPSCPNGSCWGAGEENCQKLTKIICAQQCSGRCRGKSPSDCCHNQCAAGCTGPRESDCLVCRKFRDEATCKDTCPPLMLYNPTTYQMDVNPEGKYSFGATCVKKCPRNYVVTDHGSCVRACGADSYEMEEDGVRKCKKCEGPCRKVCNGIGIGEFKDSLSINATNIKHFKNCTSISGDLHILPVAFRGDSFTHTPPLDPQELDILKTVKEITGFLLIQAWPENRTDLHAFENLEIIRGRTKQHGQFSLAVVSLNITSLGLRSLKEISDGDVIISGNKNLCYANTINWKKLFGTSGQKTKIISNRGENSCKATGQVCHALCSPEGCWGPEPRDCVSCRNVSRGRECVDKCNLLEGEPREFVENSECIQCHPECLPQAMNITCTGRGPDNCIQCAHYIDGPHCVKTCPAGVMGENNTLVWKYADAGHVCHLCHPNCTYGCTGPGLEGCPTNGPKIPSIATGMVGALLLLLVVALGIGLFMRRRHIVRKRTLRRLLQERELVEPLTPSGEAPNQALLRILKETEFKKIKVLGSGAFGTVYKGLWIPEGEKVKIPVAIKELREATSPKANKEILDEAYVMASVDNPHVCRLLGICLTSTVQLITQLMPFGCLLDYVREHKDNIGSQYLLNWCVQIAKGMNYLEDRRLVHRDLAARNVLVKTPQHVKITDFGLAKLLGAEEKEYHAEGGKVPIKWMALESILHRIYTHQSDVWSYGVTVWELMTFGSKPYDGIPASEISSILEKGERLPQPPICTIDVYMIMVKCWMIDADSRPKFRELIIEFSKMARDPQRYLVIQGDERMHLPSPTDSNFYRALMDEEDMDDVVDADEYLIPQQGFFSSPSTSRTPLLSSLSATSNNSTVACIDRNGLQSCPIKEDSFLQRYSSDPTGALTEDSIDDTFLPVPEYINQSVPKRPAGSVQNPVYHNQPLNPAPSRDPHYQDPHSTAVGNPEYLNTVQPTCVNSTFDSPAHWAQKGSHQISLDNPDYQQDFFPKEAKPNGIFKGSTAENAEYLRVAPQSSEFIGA
Assay [18] deals with Follistatin-related protein 3 (Homo sapiens) (UniProt O95633). The assay can be described thus: FSTL3 binders on small-molecule microarrays, primary screen, biochemical, small-molecule microarray, 635 nm fluorescence (AID 1105).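 Further: score merges emission near 667 nm and signal to noise per printed spot across three slides.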 Particulars: FSTL3 binding, higher = more signal.
Sequence of Follistatin-related protein 3 (Homo sapiens) (O95633 whole entry, looked up): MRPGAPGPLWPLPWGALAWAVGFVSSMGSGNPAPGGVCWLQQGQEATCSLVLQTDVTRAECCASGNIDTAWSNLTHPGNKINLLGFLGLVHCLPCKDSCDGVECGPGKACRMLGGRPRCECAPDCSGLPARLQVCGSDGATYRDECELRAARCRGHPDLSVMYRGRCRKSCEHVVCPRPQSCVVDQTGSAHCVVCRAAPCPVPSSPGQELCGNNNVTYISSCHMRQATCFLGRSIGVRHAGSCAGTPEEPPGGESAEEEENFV
In assay [19] the target is Dickkopf-related protein 1 (Homo sapiens) (UniProt O94907). The experiment in a line: DKK1 binders on small-molecule microarrays, primary screen, biochemical, small-molecule microarray, 635 nm fluorescence scan (AID 1106).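 Further: score merges emission near 667 nm with signal to noise over three replicate slides.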 To be noted: DKK1 binding, higher = more signal.
Sequence of Dickkopf-related protein 1 (Homo sapiens) (O94907 whole entry, looked up): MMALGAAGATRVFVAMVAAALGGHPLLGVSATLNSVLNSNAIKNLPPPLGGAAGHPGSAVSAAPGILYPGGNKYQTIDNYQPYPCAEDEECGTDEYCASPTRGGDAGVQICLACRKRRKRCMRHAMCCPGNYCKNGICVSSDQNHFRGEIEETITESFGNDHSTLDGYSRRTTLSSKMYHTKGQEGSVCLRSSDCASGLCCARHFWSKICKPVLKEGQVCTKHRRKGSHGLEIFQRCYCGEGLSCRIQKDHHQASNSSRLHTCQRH
For assay [20], the system named is Inhibin beta A chain (activin A). The experiment in a line: INHBA (activin A) binders on microarrays, primary screen, biochemical, small-molecule microarray, 635 nm fluorescence scan (AID 1107).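 Further: mouse activin A protein probed at 4.33 µg/mL on printed slides; score merges bound-protein fluorescence near 667 nm with spot signal-to-noise.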 To be noted: small-molecule microarray binding, higher = more signal.

For `CC(c1ccccc1)C(O)C1C=CC2C(=O)N(Cc3ccccc3)C(=O)C2N1n1cnnc1` (stereo not given), the composite z-score is 0.418 in assay [1]; 1.6 in [5]; 0.0524 in [7]; 0.483 in [8]; 0.728 in assay [9]; 0.08 in assay [10]. Moreover, the composite z-score in assay [11] is 0.424; in assay [12] it was 0.492; in [13] it was 0.675; in assay [15] it was 0.691; in [16], 0.29; in [17] it was 0.153. The composite z-score was 0.369 in assay [18], -0.174 in [19] and 0.813 in [20]. Besides, the z-score in assay [2] is -1.04 (inactive); in assay [3], -0.0262 (inactive); in assay [4], 0.496 (inactive); in assay [6], -1.27 (inactive); in assay [14], -0.605 (inactive).
Consider `COC(=O)[C@@]1(Cc2ccccc2)[C@H]2c3cc(C(=O)N(C)C)n(Cc4cc(F)c(F)c(F)c4)c3C[C@H]2CN1C(=O)c1ccccc1`, for which the composite z-score in assay [1] was 0.664; in assay [5] it was 3.22; in assay [7] it was 0.461; in assay [8], 0.137; in assay [9], 1.04; in assay [10] it was 0.218. Also, the composite z-score in assay [11] was 1.47; in assay [12], 0.375; in [13], 1.22; in assay [15], 0.86; in [16], -0.629; in assay [17], 0.0296. Moreover, the composite z-score was 0.521 in assay [18], -0.818 in [19] and 0.748 in assay [20]. Moreover, the z-score was 0.103 (inactive) in assay [2]; 1.52 (inactive) in [3]; 0.405 (inactive) in assay [4]; -0.832 (inactive) in assay [6]; -3.26 (inactive) in assay [14].
`O=C1O[C@H](c2ccccc2)[C@H](c2ccccc2)N2[C@H]1[C@@H](C(=O)NC[C@H](O)c1ccccc1)[C@]1(C(=O)Nc3ccc(C#CC4=CCCCC4)cc31)[C@H]2c1ccc(O)cc1`: the composite z-score in assay [1] was 1.55; in assay [5] it was 2.59; in [7], -0.0766; in assay [8], 1.61; in [9], 1.08; in assay [10], 0.272. In addition, the composite z-score in assay [11] amounted to 1.29; in assay [12], 0.137; in assay [13], 0.176; in [15], 1.3; in assay [16], 1.29; in assay [17], 0.57. Besides, the composite z-score in assay [18] is 1.33; in assay [19] it was 0.542; in assay [20] it was -0.201. Also, the z-score in assay [2] was 0.896 (inactive); in assay [3], 0.543 (inactive); in assay [4] it was 1.62 (inactive); in assay [6], 2 (inactive); in assay [14], -2.1 (inactive).
On to `COCCOC(=O)N1C(=O)[C@@]2(c3cc(C#CCCO)ccc31)[C@H](c1ccc(O)cc1)N1[C@H](c3ccccc3)[C@H](c3ccccc3)OC(=O)[C@H]1[C@@H]2C(=O)N1CCCCCCC1`, for which the composite z-score in assay [1] is 1.54; in assay [5], 2.86; in assay [7], 0.947; in assay [8], 1.29; in assay [9] it was 0.991; in [10], 0.335. The composite z-score in assay [11] came to 1.4; in [12], 1.51; in assay [13], 0.885; in [15], 1.13; in assay [16], 1.26; in [17], 0.483. The composite z-score in assay [18] worked out at 1.39; in [19], 0.771; in assay [20], 1.59. Also, the z-score in [2] is 0.616 (inactive); in [3], 0.948 (inactive); in assay [4] it was 0.563 (inactive); in assay [6], -0.16 (inactive); in assay [14] it was 0.242 (inactive).
On to `CC1CC/C=C\[C@H]2OC34C=CCN(Cn5nnc6ccccc65)C(=O)[C@H]3N(CCCO)C(=O)[C@@H]4C2C(=O)O1` (stereo not given in full), for which the composite z-score in assay [1] is -0.749; in [5], 0.389; in [7], -0.0499; in assay [8], -0.511; in assay [9] it was 0.0174; in [10], -0.192. The composite z-score in assay [11] was 1.14; in assay [12] it was -0.12; in assay [13], 0.763; in assay [15], -1.04; in assay [16], -1.31; in [17], -0.991. The composite z-score in assay [18] was -0.97; in [19] it was -1.6; in assay [20] it was 0.767. In addition, the z-score in [2] is 0.175 (inactive); in [3] it was -0.463 (inactive); in assay [4], 0.203 (inactive); in [6], 1.82 (inactive); in assay [14], -0.538 (inactive).
